The supplement of paper PMC11732987, “Enantioselective OTUD7B fragment discovery through chemoproteomics screening and high-throughput optimisation” (Communications Chemistry, 2025)

Legend:
Assay in all cases: log2 ratio of Biotin-Ahx-Ub-VS probe labelling (fragment/DMSO); higher = less target engagement (more negative = stronger competition), active = hit call of the paper (q ≤ 0.05, log2 ratio ≤ -1)
Details in all cases: compound concentration: 200 uM; treatment time: 3 h
ALG13 = molecular target: T1, ALG13 (UniProt Q9NP73)
T1 sequence (whole entry): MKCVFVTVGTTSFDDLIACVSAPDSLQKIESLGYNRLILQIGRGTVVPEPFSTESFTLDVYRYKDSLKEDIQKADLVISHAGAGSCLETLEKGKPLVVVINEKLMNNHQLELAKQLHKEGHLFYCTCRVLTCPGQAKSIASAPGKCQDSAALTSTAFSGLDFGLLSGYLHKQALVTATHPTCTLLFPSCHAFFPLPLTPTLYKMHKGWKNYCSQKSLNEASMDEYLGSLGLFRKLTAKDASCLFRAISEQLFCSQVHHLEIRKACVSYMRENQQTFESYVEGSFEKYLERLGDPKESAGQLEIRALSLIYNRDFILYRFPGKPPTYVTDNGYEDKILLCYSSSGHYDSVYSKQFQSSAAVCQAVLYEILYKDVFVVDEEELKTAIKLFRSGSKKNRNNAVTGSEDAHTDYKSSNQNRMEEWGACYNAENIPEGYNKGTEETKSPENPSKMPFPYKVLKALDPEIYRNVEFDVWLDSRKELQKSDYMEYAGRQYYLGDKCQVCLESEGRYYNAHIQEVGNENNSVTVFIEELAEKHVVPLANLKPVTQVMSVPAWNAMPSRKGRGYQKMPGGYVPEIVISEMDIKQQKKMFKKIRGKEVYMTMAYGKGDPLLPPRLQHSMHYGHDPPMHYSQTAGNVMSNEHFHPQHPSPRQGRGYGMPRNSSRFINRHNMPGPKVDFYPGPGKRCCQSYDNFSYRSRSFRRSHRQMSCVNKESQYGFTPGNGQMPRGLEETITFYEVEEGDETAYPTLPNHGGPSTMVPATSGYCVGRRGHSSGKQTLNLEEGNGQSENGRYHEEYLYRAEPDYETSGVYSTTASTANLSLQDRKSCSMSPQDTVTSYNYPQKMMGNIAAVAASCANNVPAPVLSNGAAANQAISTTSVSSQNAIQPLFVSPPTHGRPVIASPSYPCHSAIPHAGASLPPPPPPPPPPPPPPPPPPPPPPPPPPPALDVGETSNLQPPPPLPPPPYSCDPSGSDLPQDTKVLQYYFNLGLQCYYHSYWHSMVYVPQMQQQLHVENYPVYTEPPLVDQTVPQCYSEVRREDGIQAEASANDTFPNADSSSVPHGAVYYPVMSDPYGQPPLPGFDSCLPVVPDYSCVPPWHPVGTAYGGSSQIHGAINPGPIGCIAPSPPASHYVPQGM
Method in brief: (§1)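 Triplicate samples of HEK293T lysate, 495 µg each, received fragment at 200 µM or vehicle for 3 h, followed by Biotin-Ahx-Ub-VS (0.5 µM final) for 1 h. After NeutrAvidin enrichment of labelled DUBs and LysC/trypsin digestion, peptides were run by diaPASEF LC-MS/MS. The values are average log2 fragment/vehicle ratios from global-median-normalised Spectronaut label-free quantities, tested by unpaired t-test on proteins having ≥2 unique peptides.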

ATXN3 = ATXN3 (UniProt P54252)
Method in brief: as §1

BAP1 = molecular target: T2, BAP1 (UniProt Q92560)
T2 sequence (whole entry): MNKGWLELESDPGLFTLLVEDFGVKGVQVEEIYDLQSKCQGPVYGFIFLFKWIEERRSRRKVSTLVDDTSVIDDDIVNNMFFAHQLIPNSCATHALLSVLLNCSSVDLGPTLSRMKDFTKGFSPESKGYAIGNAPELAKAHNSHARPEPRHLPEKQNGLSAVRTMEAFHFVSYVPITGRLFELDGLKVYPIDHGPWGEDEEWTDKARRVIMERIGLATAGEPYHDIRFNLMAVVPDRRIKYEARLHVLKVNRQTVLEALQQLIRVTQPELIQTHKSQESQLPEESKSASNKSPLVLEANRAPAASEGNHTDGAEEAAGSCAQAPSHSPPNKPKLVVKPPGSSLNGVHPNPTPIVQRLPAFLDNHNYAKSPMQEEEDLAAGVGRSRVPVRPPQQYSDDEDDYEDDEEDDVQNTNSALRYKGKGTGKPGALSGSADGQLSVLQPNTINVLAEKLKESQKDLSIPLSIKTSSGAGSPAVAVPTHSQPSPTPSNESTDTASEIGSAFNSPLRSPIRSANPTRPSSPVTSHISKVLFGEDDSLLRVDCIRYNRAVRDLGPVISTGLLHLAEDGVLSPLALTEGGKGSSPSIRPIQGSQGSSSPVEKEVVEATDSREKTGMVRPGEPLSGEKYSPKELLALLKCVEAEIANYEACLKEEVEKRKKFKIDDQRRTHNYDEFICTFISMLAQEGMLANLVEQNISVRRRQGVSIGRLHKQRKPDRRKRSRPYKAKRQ
Method in brief: as §1

EIF3F = EIF3F (UniProt O00303)
Method in brief: as §1

EIF3H = EIF3H (UniProt O15372)
Method in brief: as §1

FAM105A = molecular target: T3, FAM105A (UniProt Q9NUU6)
T3 sequence (whole entry): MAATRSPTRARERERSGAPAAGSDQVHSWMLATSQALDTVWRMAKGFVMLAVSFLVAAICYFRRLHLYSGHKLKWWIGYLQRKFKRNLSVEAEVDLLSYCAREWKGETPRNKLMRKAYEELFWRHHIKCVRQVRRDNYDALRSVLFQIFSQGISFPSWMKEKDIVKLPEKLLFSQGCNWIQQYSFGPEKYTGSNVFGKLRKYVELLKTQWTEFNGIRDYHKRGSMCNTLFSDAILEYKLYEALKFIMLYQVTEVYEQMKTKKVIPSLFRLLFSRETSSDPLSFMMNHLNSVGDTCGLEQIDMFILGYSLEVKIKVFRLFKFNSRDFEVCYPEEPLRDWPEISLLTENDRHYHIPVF
Method in brief: as §1

OTUB1 = OTUB1 (UniProt Q96FW1)
Method in brief: as §1

OTUD4 = molecular target: T4, OTUD4 (UniProt Q01804)
T4 sequence (whole entry): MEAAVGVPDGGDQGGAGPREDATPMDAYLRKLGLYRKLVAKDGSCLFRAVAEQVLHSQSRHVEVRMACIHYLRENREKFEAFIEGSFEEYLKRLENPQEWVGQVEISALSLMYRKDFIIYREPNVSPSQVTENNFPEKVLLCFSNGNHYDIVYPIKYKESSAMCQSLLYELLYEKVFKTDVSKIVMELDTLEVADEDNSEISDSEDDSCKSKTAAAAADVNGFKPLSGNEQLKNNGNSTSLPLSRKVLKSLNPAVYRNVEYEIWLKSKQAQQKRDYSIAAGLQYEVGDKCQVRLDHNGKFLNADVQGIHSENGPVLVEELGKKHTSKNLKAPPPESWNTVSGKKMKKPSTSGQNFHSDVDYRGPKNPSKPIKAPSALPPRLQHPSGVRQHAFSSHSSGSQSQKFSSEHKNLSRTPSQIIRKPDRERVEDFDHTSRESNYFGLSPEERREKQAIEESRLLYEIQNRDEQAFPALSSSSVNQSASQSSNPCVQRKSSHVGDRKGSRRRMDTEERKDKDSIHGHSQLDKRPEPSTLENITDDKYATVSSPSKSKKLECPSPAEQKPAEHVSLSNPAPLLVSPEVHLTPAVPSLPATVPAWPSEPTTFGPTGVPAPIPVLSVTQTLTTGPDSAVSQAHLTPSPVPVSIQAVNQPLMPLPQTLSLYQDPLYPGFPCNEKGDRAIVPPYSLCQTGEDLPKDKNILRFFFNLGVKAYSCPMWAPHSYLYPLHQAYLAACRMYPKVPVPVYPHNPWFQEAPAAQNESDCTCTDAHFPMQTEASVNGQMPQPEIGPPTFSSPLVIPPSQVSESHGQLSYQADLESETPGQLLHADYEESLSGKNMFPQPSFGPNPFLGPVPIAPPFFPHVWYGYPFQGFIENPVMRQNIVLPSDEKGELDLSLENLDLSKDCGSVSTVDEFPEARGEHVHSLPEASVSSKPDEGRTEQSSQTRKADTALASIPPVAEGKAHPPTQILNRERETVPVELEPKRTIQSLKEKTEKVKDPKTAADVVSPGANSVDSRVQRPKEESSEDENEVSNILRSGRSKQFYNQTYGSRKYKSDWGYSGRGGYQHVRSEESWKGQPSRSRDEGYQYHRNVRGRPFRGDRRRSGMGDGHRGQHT
Method in brief: as §1

OTUD5 = molecular target: T5, OTUD5 (UniProt Q96G74)
T5 sequence (whole entry): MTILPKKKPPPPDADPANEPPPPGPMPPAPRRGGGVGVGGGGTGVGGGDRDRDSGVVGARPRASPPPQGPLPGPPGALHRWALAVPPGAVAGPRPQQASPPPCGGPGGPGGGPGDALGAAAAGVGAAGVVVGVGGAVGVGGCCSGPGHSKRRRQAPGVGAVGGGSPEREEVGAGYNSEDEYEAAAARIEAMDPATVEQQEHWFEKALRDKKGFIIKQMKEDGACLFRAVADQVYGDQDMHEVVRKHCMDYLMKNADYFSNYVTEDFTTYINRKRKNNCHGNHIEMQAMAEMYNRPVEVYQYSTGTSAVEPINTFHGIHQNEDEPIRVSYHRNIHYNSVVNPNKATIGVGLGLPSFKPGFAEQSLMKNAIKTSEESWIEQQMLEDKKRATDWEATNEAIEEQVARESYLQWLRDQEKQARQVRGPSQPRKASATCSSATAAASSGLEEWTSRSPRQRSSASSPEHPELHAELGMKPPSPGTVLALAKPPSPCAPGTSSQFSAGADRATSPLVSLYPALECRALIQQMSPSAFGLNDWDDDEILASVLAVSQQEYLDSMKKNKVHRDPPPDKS
Method in brief: as §1

Measured: log2 ratio of Biotin-Ahx-Ub-VS probe labelling

Chain of EIF3F (O00303 whole entry): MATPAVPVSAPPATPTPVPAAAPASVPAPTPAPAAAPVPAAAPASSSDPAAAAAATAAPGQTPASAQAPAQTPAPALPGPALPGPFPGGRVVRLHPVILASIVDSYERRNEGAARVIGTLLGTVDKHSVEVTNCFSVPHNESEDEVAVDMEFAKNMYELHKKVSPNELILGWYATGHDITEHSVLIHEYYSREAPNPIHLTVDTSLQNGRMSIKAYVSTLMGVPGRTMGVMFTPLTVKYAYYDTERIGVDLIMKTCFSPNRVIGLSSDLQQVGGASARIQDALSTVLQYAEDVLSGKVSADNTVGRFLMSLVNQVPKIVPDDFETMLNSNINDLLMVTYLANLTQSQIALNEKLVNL
Chain of ATXN3 (P54252 whole entry): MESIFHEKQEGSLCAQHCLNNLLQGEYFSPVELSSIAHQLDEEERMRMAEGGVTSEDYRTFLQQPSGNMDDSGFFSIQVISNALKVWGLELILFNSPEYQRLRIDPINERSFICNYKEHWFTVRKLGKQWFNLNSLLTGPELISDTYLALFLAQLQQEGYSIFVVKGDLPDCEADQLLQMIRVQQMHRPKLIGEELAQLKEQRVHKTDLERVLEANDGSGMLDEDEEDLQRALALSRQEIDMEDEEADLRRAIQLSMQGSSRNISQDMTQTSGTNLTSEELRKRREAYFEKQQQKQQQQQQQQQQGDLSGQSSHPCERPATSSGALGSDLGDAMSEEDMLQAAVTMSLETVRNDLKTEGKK
Chain of OTUB1 (Q96FW1 whole entry): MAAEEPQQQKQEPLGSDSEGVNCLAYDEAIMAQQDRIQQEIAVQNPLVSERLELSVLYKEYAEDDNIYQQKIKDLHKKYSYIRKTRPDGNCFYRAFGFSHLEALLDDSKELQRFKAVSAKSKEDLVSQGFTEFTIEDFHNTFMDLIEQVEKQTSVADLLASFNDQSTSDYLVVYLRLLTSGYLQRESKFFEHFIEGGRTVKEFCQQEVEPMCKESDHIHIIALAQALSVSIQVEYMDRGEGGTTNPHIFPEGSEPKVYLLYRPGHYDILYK
Chain of EIF3H (O15372 whole entry): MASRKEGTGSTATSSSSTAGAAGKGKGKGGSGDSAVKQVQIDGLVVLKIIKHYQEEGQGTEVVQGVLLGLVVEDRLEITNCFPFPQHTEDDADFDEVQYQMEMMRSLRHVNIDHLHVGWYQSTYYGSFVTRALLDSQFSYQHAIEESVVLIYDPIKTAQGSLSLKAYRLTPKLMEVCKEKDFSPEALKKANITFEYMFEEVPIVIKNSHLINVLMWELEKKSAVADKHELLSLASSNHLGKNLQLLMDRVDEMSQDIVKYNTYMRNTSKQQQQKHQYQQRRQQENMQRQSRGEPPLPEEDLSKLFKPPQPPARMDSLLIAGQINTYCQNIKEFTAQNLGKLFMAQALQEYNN

Cc1ccc(CN(C)C(=O)CCl)o1
inactive: ALG13 0.042 | ATXN3 -0.103 | BAP1 -0.4 | EIF3F -0.0182 | EIF3H -0.047 | FAM105A 0.277 | OTUB1 0.103 | OTUD4 0.05 | OTUD5 -0.308
